Screens deposited in PubChem BioAssay by several laboratories.
Efflux pump mplx – inhibitors of Candida efflux pumps in yeast, primary screen, S. cerevisiae, Nile Red, multiplex; 330,000 tested, 0.44% active; S. cerevisiae Candida pump triplex; inhibition, % at 10 µM; AID 485275, 2010;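 active = plate passing quality check with inhibition over a set limit, or well fluorescence over plate mean plus 4 SD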;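 note: Nile Red retained in pooled yeast measured as flow cytometry median fluorescence; 0% = buffer negative control and 100% = Enniatin B positive control; higher means more Nile Red kept so more efflux inhibition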
NCOA1 inh – SRC1 coactivator transcriptional activity inhibitors, primary screen, cell-based, luminescence. HEK293 GAL4-SRC1 luciferase reporter. inhibition, % at 3.6 µM. 360,000 tested, 0.12% active. AID 588354, 2011;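 active = inhibition above the campaign mean plus 3 SD, with each screening campaign given its own cutoff, cut at about 60% in these data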;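 note: 0% = DMSO treated cells and 100% = gossypol at 36 µM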
NR5A2 inv ag – LRH-1 (NR5A2) inverse agonists, primary screen, cell-based, luminescence, HEK293T, StAR-luciferase reporter; Nuclear receptor subfamily 5 group A member 2 (Homo sapiens), O00482; LRH-1 transfected, 24 h; inhibition, % at 3.6 µM; 360,000 tested, 0.13% active; AID 602396, 2012;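 active = inhibition above the mean inhibition of all tested compounds plus 3 SD, cut at about 73% in these data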;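 note: 0% = DMSO wells and 100% = reporter-only cells lacking LRH-1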
Target sequence (O00482 whole entry, looked up): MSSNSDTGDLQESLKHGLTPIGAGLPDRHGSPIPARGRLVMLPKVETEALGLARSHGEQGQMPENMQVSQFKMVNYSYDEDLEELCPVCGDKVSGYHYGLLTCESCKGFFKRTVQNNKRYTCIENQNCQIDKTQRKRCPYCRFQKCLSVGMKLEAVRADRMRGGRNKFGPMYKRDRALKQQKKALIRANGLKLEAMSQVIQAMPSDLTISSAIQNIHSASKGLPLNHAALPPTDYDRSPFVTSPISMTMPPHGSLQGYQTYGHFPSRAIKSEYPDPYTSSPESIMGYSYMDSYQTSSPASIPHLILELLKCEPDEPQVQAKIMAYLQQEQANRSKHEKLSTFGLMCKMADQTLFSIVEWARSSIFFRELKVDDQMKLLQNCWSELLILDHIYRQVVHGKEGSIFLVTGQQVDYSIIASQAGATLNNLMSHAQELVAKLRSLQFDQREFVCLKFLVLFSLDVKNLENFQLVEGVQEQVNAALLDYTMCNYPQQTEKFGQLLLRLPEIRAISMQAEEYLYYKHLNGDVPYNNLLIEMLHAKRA
SRC2 inh – inhibition of GAL4-SRC2 driven luciferase reporter, primary screen, SRC2 inhibitor project, cell-based, luminescence. HEK293 GAL4-SRC2 luciferase reporter. inhibition, % at 9 µM. 370,000 tested, 0.17% active. AID 651957, 2012;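 active = inhibition above the mean inhibition of all tested compounds plus 3 SD, set per campaign, cut at about 52% in these data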;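 note: 0% = DMSO treated cells and 100% = cells given Gossypol at 36 µM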
SRC3 inh – SRC3 coactivator transcriptional activity inhibitors, primary screen, cell-based, luminescence; HEK293 GAL4-SRC3 luciferase reporter; inhibition, % at 3.6 µM; 360,000 tested, 0.17% active; AID 588352, 2011;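 active = inhibition above a per-campaign cutoff, the mean of all compounds plus 3 SD, cut at about 60% in these data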;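 note: 0% = DMSO-treated cells and 100% = gossypol-treated cells at 36 µM; higher means less SRC3-driven luciferase light from the GAL4 reporter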
NR2F2 inh – NR2F2 transcriptional activity inhibitors, primary screen, cell-based, luciferase reporter, HEK293T, luminescence; COUP transcription factor 2 (Homo sapiens), P24468; HEK293T NGFI-A luciferase reporter; inhibition, % at 8.6 µM; 370,000 tested, 0.7% active; AID 686940, 2013;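 active = inhibition above a per-plate cutoff, mean inhibition of test wells between control levels plus 3 SD, cut at about 38% in these data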;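 note: cells cotransfected with COUP-TFII expression vector driving the NGFI-A reporter; 0% = median of COUP-TF2 test wells and 100% = reporter-only cells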
VP16 Luc counter – Gal4-VP16 luciferase reporter inhibitors, counter-screen for COUP-TFII antagonist project, cell-based, luminescence, HEK293 | AID 687007, 2013 | 2,500 tested, 25% active | inhibition, % at 8.5 µM | shares compounds with NR2F2 inh; in the data active = inhibition above about 13%
NR2F2 inh conf – NR2F2 transcriptional activity inhibitors, confirmation, cell-based, luciferase reporter, HEK293, triplicate; HEK293 NGFI-A luciferase reporter, luminescence; AID 687008, 2013; inhibition, % at 8.5 µM; shares compounds with NR2F2 inh; 2,500 tested, 45% active;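 active = mean inhibition over three repeats above a set limit taken from the earlier primary screen, cut at about 38% in these data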;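 note: 100% = cells given the luciferase reporter alone without the COUP-TF2 vector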
* = called active by the depositor; / = not tested or not shown. Shown are actives, neighbours in structure and some others; about 1.2% of the full set was active somewhere.

SMILES	Efflux pump mplx	NCOA1 inh	NR5A2 inv ag	SRC2 inh	SRC3 inh	NR2F2 inh	VP16 Luc counter	NR2F2 inh conf
COC(=O)c1ccc(Oc2ccc(S(=O)(=O)N3CCCCC3)cc2N)cc1	0	14	17	3	9	39*	-4	26
CCCCC(=O)NC(c1ccc(N(CC)CC)cc1)c1ccc2cccnc2c1O (centres undefined)	0	38	4	11	17	14	/	/
COc1cccc(OC)c1C(=O)N1CCN(Cc2ccc3c(c2)OCO3)CC1	0	-18	4	-14	11	6	/	/
O=C(O)C1C2CC3OC(=O)C1C3C2 (centres undefined)	/	-47	-4	-24	-1	1	/	/
COc1ccc(CN2CCN(C(=O)c3ccc(S(=O)(=O)NCc4ccco4)cc3)CC2)cc1F	/	0	20	4	21	16	/	/
COc1ccc(C2NCCC3(O)CCCCC23)c(OC)c1OC (centres undefined)	0	-2	7	-7	18	-21	/	/
Cc1nn(C)c(C)c1CN(C)S(=O)(=O)c1ccc(F)cc1	0	-4	17	-1	17	22	/	/
Cc1ccc(-n2ncc3c2CCCC3NC(=O)CCC2=NNC(=O)CC2)cc1C (centres undefined)	-1	-10	1	-1	1	8	/	/
O=C(c1ccccc1)c1ccc(OCC(O)CN2CCCCC2)cc1 (centres undefined)	0	0	4	-23	17	-1	/	/
Cc1ccc2nc(NC(=O)c3ccccn3)sc2c1	0	-6	-7	28	12	58*	10	28
COc1ccc(Br)cc1C(C[N+](=O)[O-])c1c(N)n(C)c(=O)n(C)c1=O (centres undefined)	0	-26	27	-28	-3	41*	7	23
COc1cc(/C=C/C(=O)c2ccc3c(c2)OCCO3)cc(Br)c1OCC(=O)N(C)C	0	11	28	55*	50	38*	31*	20
CCc1ccc(Nc2n[n+](-c3ccccc3)c(-c3c(Cl)cccc3Cl)s2)cc1	0	1	-3	-2	4	66*	16*	30
Cc1cc(Cl)c(S(=O)(=O)N2CCCC2)cc1OCC(=O)NC1CCCCC1	0	-14	-16	19	21	62*	4	26
CC(C)NC(=O)C1(C)CCCCN1Cc1ccc(OCc2ccccc2)cc1 (centres undefined)	/	0	29	18	13	41*	-17	14
CCOc1ccccc1-n1c(SCC(=O)Nc2ccccc2C(=O)O)nc2ccccc2c1=O	0	37	53	37	37	56*	23*	37
C#CCNCCS(=O)(=O)N(Cc1ccc(Br)cc1)[C@@H](CC(C)C)C(=O)O	0	-18	4	17	-4	-14	/	/
CCCOc1ccc(CSc2nc3ccccc3[nH]2)cc1	0	-29	-45	-7	-43	38*	-194	-34
O=C(Cn1c(C(F)(F)F)nc2ccccc21)NCCN1CCCC1	0	-2	-14	-4	2	-6	/	/
Cc1ccc(OCC(=O)NNC(=O)C(=O)NC(C)(C)C)cc1	0	13	-14	13	-14	-23	/	/
O=C(CSc1nccn1Cc1ccc(F)cc1)NC1CCCC1	0	0	-22	-14	-19	13	/	/
COc1ccc(-c2cc(C(=O)Nc3ccc(S(=O)(=O)Nc4ncccn4)cc3)c3ccccc3n2)cc1	0	-23	-1	5	0	2	/	/
Cc1ccc(NN=C2c3ccccc3-c3ccccc32)cc1	0	-38	-26	-28	-14	-15	/	/
CC1(Cc2cccc(F)c2)C(=O)Nc2ccc(-c3cccnc3)cc21 (centres undefined)	/	61	17	52	55	48*	9	18
COc1cccc(NC(=S)N(Cc2cccc(Br)c2)CC2CCC(C(=O)O)CC2)c1 (centres undefined)	0	-10	-6	-1	2	39*	-5	7
SMILES	Efflux pump mplx	NCOA1 inh	NR5A2 inv ag	SRC2 inh	SRC3 inh	NR2F2 inh	VP16 Luc counter	NR2F2 inh conf
O=C(c1cccc(Cl)c1)N1CCN(c2ccnc3cc(Cl)ccc23)CC1	/	/	/	/	/	49*	3	23
Oc1cc(O)cc(-c2cc3ccc(O)cc3o2)c1	0	-46	-45	-8	-28	-7	/	/
O=C(CSc1nnc(-c2cccnc2)s1)Nc1ccnc2ccccc12	2	26	51	41	36	65*	7	62*
Cc1c(P(=S)(c2ccccc2)c2ccccc2)[n+]2ccccc2n1C/C=C/c1ccccc1	/	29	47	-43	49	38*	5	4
COC(=O)[C@H]1[C@@H](O)[C@@]2(O)c3c(OC)cc(OC)cc3O[C@@]2(c2ccc(OC)cc2)[C@@H]1c1ccc(F)cc1	/	/	/	62*	/	84*	5	65*
CCOc1ccc(CCNC(=O)c2cc3sccc3n2CC)cc1OCC	0	13	29	23	10	50*	0	29
Cc1ccccc1NC(=O)C(C)O/N=C/c1cccc([N+](=O)[O-])c1 (centres undefined)	0	-14	7	-5	8	13	/	/
COc1ccc(-c2n[nH]c(=S)n2-c2ccc(C)cc2)cc1	0	29	1	23	15	11	/	/
CCCCC(=O)NC(c1ccc(N(C)C)cc1)c1ccc2cccnc2c1O (centres undefined)	0	46	13	3	44	-31	/	/
CCOc1ccc(CCNC(=O)c2cc3sccc3n2Cc2ccccc2)cc1OCC	/	/	/	/	/	40*	-5	18
